Source: PubChem BioAssay (The Scripps Research Institute Molecular Screening Center)
TbREL1 primary = TbREL1 inhibition, primary screen. TbREL1 RNA ligation, FRET fluorescence. inhibition, % at 9.66 µM. 89,000 tested, 0.49% active;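 active = inhibition above the mean inhibition across all screened compounds plus 3 SD, cut at about 11% in these data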
Target sequence (P86926 whole entry, looked up): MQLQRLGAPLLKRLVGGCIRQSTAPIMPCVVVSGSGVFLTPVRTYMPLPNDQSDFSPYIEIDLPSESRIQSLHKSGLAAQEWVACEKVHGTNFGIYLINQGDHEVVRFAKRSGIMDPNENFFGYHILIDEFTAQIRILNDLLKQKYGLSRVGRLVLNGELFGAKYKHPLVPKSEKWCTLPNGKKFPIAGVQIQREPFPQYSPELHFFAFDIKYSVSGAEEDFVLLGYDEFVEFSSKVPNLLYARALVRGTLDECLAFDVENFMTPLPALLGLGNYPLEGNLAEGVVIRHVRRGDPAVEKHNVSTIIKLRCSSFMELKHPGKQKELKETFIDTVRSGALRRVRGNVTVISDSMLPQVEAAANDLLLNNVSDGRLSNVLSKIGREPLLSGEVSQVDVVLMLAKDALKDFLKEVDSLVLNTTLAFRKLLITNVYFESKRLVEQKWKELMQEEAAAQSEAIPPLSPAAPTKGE
TbREL1 conf = TbREL1 inhibition, confirmation; shares compounds with TbREL1 primary; TbREL1 RNA ligation, FRET fluorescence; inhibition, % at 9.66 µM; 390 tested, 37% active; AID 1117282;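 active = mean inhibition across replicates above a set limit taken from the earlier primary screen, cut at about 11% in these data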
Numbers stand for hits; n = inactive. The entries come from a sample that favours hits as a whole.

SMILES	TbREL1 primary	others
O=C(COc1ccccc1)Nc1c(Cl)ccc2nsnc12	n
O=C(CSc1nnc(-c2ccccc2)n1Cc1ccco1)Nc1ccc(Oc2ccccc2)cc1	n
C[C@H]1CN([C@@H](C)CO)C(=O)CCCn2cc(nn2)CO[C@@H]1CN(C)C(=O)Oc1ccccc1	n
O=C(O)c1cc(C(=O)O)c(-c2ccccc2)c(C(=O)O)c1	n
COc1ccc(C(=O)NCCNC(=O)c2cnccn2)cc1	n
Cc1cc(Nc2ccc(Cl)c(C(F)(F)F)c2)cc(=O)n1-c1ccc(Cl)c(C(F)(F)F)c1	n
O=C(Nc1ccc(Cl)cc1)C(Cl)C(=O)c1ccccc1 (stereo unspecified)	12	TbREL1 conf=n
CC1CCN(C2CCN(S(=O)(=O)c3ccc(C(F)(F)F)cc3)CC2)CC1	24	TbREL1 conf=n
Fc1ccc(-c2csc(N3CCOCC3)n2)cc1	n
O=C(/C=C/[C@H]1O[C@@H](n2ccc(=O)[nH]c2=O)[C@H](O)[C@@H]1O)N1CCN(CCc2ccccc2)CC1	n
CN(C)CCNc1ncnc2ccccc12	n
COC(=O)C1CCN(C(=O)C2CC(=O)N(c3ccc(OC)cc3)C2c2ccc(OC)cc2)CC1 (stereo unspecified)	n
CCNC(=O)C1(C)CCCN(Cc2cc3ccccc3o2)C1 (stereo unspecified)	n
COc1ccc(-c2cnnc(N/N=C/c3ccc(OC)c(OC)c3)n2)cc1	11.1	TbREL1 conf=n
COC(=O)[C@]12CCCCC=C1N(Cc1ccc(OC)cc1)C(=O)[C@@H]2CC(=O)NCCCCc1ccccc1	n
CCCCCCCN1C=CC(=O)CC1	n
O=C1C(Cc2ccccc2)S/C(=N/N=C/c2ccco2)N1c1ccccc1 (stereo unspecified)	n
O=c1c(-c2ccco2)[n+]([O-])c2ccccc2n1OCc1ccccc1	n
CCOC(=O)C1CCN(C(=O)CN(c2cc(Cl)ccc2OC)S(=O)(=O)c2ccccc2)CC1	n
Cc1cc(C)n2c(NC3CCCCC3)c(CC(C)C)nc2n1	n
Cc1cc(NS(=O)(=O)c2ccc(NC(=O)CSc3nnc(-c4ccncc4)n3Cc3ccco3)cc2)nc(C)n1	35	TbREL1 conf=n
O=S(=O)(c1ccccc1)N1CCN(S(=O)(=O)c2ccc3c(c2)OCCO3)CC1	n
COC(=O)C1=C(C)N(Cc2ccc(Cl)cc2)C(=S)NC1c1ccc(Cl)cc1 (stereo unspecified)	n
C=CCN1C(=O)[C@H](CC(=O)NCc2cccc(C(F)(F)F)c2)[C@@]2(C(=O)OCC)CCCC=C12	n
CC(C)(C)NC(=O)[C@H](c1cccnc1)N(C(=O)c1ccco1)c1ccc(C(C)(C)C)cc1	n
SMILES	TbREL1 primary	others
CC(C)c1cc(C(=O)O)c2ccccc2n1	13.0	TbREL1 conf=n
Cc1ccc(NC(=O)C2CCN(S(=O)(=O)c3ccc4[nH]c(=O)oc4c3)CC2)cc1F	n
CCOC(=O)C(CC)n1cnc2c(nnn2-c2ccc(C)cc2)c1=O (stereo unspecified)	19	TbREL1 conf=n
Cc1ccc(S(=O)(=O)N2c3ccccc3C[C@H]2CC=C(c2ccccc2)c2ccccc2)cc1	n
C[C@@H]1CN=C2N(CCNC(=O)CCC3CCCCC3)[C@H](Cc3ccc(O)cc3)CN21	n
OC(CNC1Cc2ccccc2C1)COc1ccc(F)cc1 (stereo unspecified)	n
CC1(C)CC(NC(=O)c2cccc(S(=O)(=O)N(Cc3ccccc3)c3ccccc3)c2)CC(C)(C)N1	13	TbREL1 conf=n
NC(N)=N/N=C/c1ccc(OCc2ccccc2)c(OCc2ccccc2)c1	12	TbREL1 conf=n
Cc1c(C(O)(c2ccccc2)c2ccccc2)[n+]2ccccc2n1C	n
CN(C)CCCN(C(=O)c1ccc(S(=O)(=O)N(C)C2CCCCC2)cc1)c1nc2ccc(Br)cc2s1	16	TbREL1 conf=n
O=C(CCN1C(=O)/C(=C\c2ccccc2)SC1=S)Nc1ccc(C(=O)O)cc1	n
COc1ccc(OC)c(CN2C(=O)c3ccccc3C2c2nnnn2C2CCCC2)c1 (stereo unspecified)	n
Cc1ccc2c(=O)n3c(nc2c1)C(Cc1ccccc1)NC(=O)c1ccc(Cl)cc1-3 (stereo unspecified)	n
O=C1CC(N2CCN(S(=O)(=O)c3ccccc3)CC2)C(=O)N1c1ccccc1 (stereo unspecified)	n
Cc1ccc(CN2CCCCC(NC(=O)Nc3ccccc3F)C2=O)cc1 (stereo unspecified)	n
Cc1occc1-c1nnc(SCC(=O)Nc2ccccn2)n1-c1ccccc1	n
CC(=O)/C(N=Nc1ccc(C(=O)O)cc1[N+](=O)[O-])=C(\C)O	12	TbREL1 conf=n
COc1ccc2ccccc2c1C=NNC(=O)CN1CCN(Cc2ccccc2)CC1	n
CCOC(=O)c1nn(-c2ccc(C)cc2)c(=O)c2c(N)scc12	n
Cc1nc2c(C)[n+](CC(=O)c3ccccc3)ccc2n1C	n
CCC(C)NC(=O)C1CCN(S(=O)(=O)c2ccc3[nH]c(=O)oc3c2)CC1 (stereo unspecified)	12.0	TbREL1 conf=24.8
N#C/C(=C/c1ccccc1)C(=O)NCc1ccccc1	n
C[C@H]1C2CC(OC(=O)Nc3cccc(C(F)(F)F)c3)C(C2)[C@H]2CCCCN21 (stereo partly specified)	n
CCN(C(=O)C1CCN(c2ncccn2)CC1)c1ccccc1	n
NC(=O)c1ccc(NC(=O)COc2ccc(-n3cnnn3)cc2)cc1	n
SMILES	TbREL1 primary	others
Cc1nc(SCC(=O)N(C)c2ccccc2)[nH]c(=O)c1C	n
O=C(OCCOc1ccc(Br)cc1)c1cnccn1	n
Nc1cccc(S(=O)(=O)N2CCCN(S(=O)(=O)c3ccc4c(c3)OCCO4)CC2)c1	n
CCOc1ccc(-n2c(SCc3nc4ccccc4[nH]3)nnc2-c2cccc(Cl)c2)cc1	n
CCn1c(COc2ccc(C)cc2)nnc1SCC(=O)c1ccc(-c2ccccc2)cc1	n
S=c1[nH]nc(-c2n[nH]c3c2CCC3)n1N=Cc1c[nH]c2ccccc12	n
COC(=O)[C@]12C[C@H](CC(=O)NCc3cccc(C(F)(F)F)c3)C(=O)N(Cc3ccc(Cl)cc3Cl)C1=C[C@H](COCc1ccccc1)O[C@@H]2C	n
O=Nc1ccc(O)c2ncccc12	n
CCOC(=O)[C@]12CCCC=C1N(CCCOC)C(=O)[C@@H]2CC(=O)NCCCCc1ccccc1	n
CC1CCN(C2CCN(S(=O)(=O)c3ccc(F)cc3)CC2)CC1	n
O=c1c2cc3cc4c(cc3nc2ncn1Cc1cccnc1)OCO4	n
O=C(CN1C(=O)c2ccccc2C1=O)Nc1cc([N+](=O)[O-])ccc1O	n
c1ccc(SCc2cn3cccnc3n2)nc1	n
O=c1c2c(-c3ccco3)csc2nc(SCc2cn3cccnc3n2)n1-c1ccccc1	23	TbREL1 conf=n
CN(C)CCCNc1ncnc2sc(-c3ccccc3)cc12	14	TbREL1 conf=n
COC(=O)c1ccc(Cn2ccc3ccc(-c4ccc5ccn(C(=O)C6CCCCC6)c5c4)cc32)cc1	n
COc1ccc(N2CCCN(CC(=O)Nc3ccc(Cl)cc3)CC2)cc1	n
Cc1cccc(Cn2cc(COC(=O)Nc3ccc(F)cc3)nn2)c1	15	TbREL1 conf=n
O=C(CCC1CCCCC1)NCCN1C2=NC[C@H](Cc3ccc(O)cc3)N2C[C@H]1Cc1ccc(O)cc1	n
COc1ccc(-n2nnc3c(=O)n(CC(=O)N4CCCC4)cnc32)cc1	n
CN(C)CCCN(C(=O)c1ccc(S(=O)(=O)N2CCCC2)cc1)c1nc2ccc(Br)cc2s1	n
